The supplement of paper PMC8975748
Counter-ions that a name gives are not always drawn.

Each compound was assayed on Saccharomyces cerevisiae BY4741 SeMeCo community (assay: z-score of subpopulation abundance vs DMSO median, subpopulation auxotrophic for HU; higher = larger share of this subpopulation than in DMSO controls). Settings: 10 µM; 24 h; SM minimal medium; subpopulation (auxotrophy): HU.
Protocol: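 Fluorescent four-plasmid SeMeCo (self-establishing metabolically cooperating S. cerevisiae BY4741 community; plasmids pH-mRuby2, pL-mWasabi, pU-eCFP, pM-TagRFP657) was grown 24 h in minimal SM medium with each Selleck FDA-approved drug at 10 µM in 384-well plates. Cells were fixed and imaged by high-content confocal microscopy. For each auxotrophic subpopulation (and the prototroph), a z-score gives the deviation from the DMSO vehicle-control population median.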
With `CN(Cc1ccc(C(C)(C)C)cc1)Cc1cccc2ccccc12` [Butenafine HCl] the “z-score of subpopulation abundance” value was -0.86.
For `Cc1c(-c2ccccc2)oc2c(C(=O)OCCN3CCCCC3)cccc2c1=O` [Flavoxate HCl], the “z-score of subpopulation abundance” value was 0.05.
In the case of `CC/C(=C(/CC)c1ccc(O)cc1)c1ccc(O)cc1` [Diethylstilbestrol], the “z-score of subpopulation abundance” value is reported as -1.29.
For `Oc1c(Cl)cc(Cl)c(Cl)c1Cc1c(O)c(Cl)cc(Cl)c1Cl` [Hexachlorophene], the “z-score of subpopulation abundance” value was 4.22.
In the case of `CCOc1cc(NC(C)=O)ccc1C(=O)OC` [Ethopabate], the “z-score of subpopulation abundance” value is reported as -0.22.
`Cc1c(OCC(F)(F)F)ccnc1C[S@@+]([O-])c1nc2ccccc2[nH]1` [Dexlansoprazole] was tested, and the “z-score of subpopulation abundance” value was -0.32.
In the case of `CN(C)C(=O)COC(=O)Cc1ccc(OC(=O)c2ccc(NC(=N)N)cc2)cc1` [Camostat Mesilate], the “z-score of subpopulation abundance” value is reported as -0.36.
For `O=C1CCc2ccc(OCCCCN3CCN(c4cccc(Cl)c4Cl)CC3)cc2N1` [Aripiprazole], the “z-score of subpopulation abundance” value was 1.26.
For `CNCc1cc(-c2ccccc2F)n(S(=O)(=O)c2cccnc2)c1` [Vonoprazan Fumarate (TAK-438)], the “z-score of subpopulation abundance” value was -0.16.
With `C#C[C@]1(O)CC[C@H]2[C@@H]3CCc4cc(OC)ccc4[C@H]3CC[C@@]21C` [Mestranol] the “z-score of subpopulation abundance” value was -0.49.
For `Nc1nc(=O)[nH]cc1F` [Flucytosine], the “z-score of subpopulation abundance” value was 8.85.
In the case of `Nc1c(CC(=O)O)cccc1C(=O)c1ccccc1` [Amfenac Sodium Monohydrate], the “z-score of subpopulation abundance” value is reported as -0.95.
For `CC1=C(C(=O)O)N2C(=O)[C@@H](NC(=O)[C@H](N)C3=CCC=CC3)[C@H]2SC1` [Cefradine], the “z-score of subpopulation abundance” value was -0.92.
`O=C(O)c1cc(-c2ccc(F)cc2F)ccc1O` [Diflunisal] was tested, and the “z-score of subpopulation abundance” value was -2.05.
With `CN1CCN(CCCN2c3ccccc3Sc3ccc(Cl)cc32)CC1` [Prochlorperazine dimaleate salt] the “z-score of subpopulation abundance” value was 0.89.
For `CC(C)Cc1ccc(C(C)C(=O)O)cc1` (stereo not given) [Ibuprofen], the “z-score of subpopulation abundance” value was -2.1.
In the case of `C=CCCCCCCCCC(=O)[O-].C=CCCCCCCCCC(=O)[O-].[Zn+2]` [Zinc Undecylenate], the “z-score of subpopulation abundance” value is reported as 2.38.
With `COc1cc([C@@H]2c3cc4c(cc3[C@@H](O[C@@H]3O[C@@H]5CO[C@@H](C)O[C@H]5[C@H](O)[C@H]3O)[C@H]3COC(=O)[C@H]23)OCO4)cc(OC)c1O` [Etoposide] the “z-score of subpopulation abundance” value was 0.37.
`Cc1cc(-c2ccc(/N=N/c3ccc4c(S(=O)(=O)O)cc(S(=O)(=O)O)c(N)c4c3O)c(C)c2)ccc1/N=N/c1ccc2c(S(=O)(=O)O)cc(S(=O)(=O)O)c(N)c2c1O` [Evans Blue] was tested, and the “z-score of subpopulation abundance” value was 10.3.
With `CC1=C(C(=O)O)N2C(=O)[C@@H](NC(=O)[C@H](N)c3ccccc3)[C@H]2SC1` [Cephalexin] the “z-score of subpopulation abundance” value was -0.74.
In the case of `CC(=O)N1CCN(c2ccc(OCC3COC(Cn4ccnc4)(c4ccc(Cl)cc4Cl)O3)cc2)CC1` (stereo not given) [Ketoconazole], the “z-score of subpopulation abundance” value is reported as -0.29.
In the case of `Cc1nnc(SCC2=C(C(=O)O)N3C(=O)[C@@H](NC(=O)Cn4cc(Cl)c(=O)c(Cl)c4)[C@H]3SC2)s1` [Cefazedone], the “z-score of subpopulation abundance” value is reported as -0.74.
With `COC(=O)C1=C(C#N)NC(C)=C(C(=O)OC(C)C)C1c1cccc([N+](=O)[O-])c1` (stereo not given) [Nilvadipine] the “z-score of subpopulation abundance” value was -1.66.
For `O=C1OCCN1/N=C/c1ccc([N+](=O)[O-])o1` [Furazolidone], the “z-score of subpopulation abundance” value was -5.84.
For `CN[C@@H]1[C@H](O[C@H]2[C@H](O[C@H]3[C@H](O)[C@@H](O)[C@H](N=C(N)N)[C@@H](O)[C@@H]3N=C(N)N)O[C@@H](C)[C@]2(O)C=O)O[C@@H](CO)[C@H](O)[C@H]1O` [Streptomycin sulfate], the “z-score of subpopulation abundance” value was 0.65.
With `NC[C@@H]1O[C@H](O[C@H]2[C@@H](O)[C@H](O[C@@H]3[C@@H](O)[C@H](N)C[C@H](N)[C@H]3O[C@H]3O[C@H](CO)[C@@H](O)[C@H](O)[C@H]3N)O[C@@H]2CO)[C@H](N)[C@@H](O)[C@@H]1O` [Paromomycin Sulfate] the “z-score of subpopulation abundance” value was -0.92.
For `CCOC(=O)CCC(=O)O[C@H]1[C@H](O[C@@H]2[C@@H](C)[C@H](O[C@H]3C[C@@](C)(OC)[C@@H](O)[C@H](C)O3)[C@@H](C)C(=O)O[C@H](CC)[C@@](C)(O)[C@H](O)[C@@H](C)C(=O)[C@H](C)C[C@@]2(C)O)O[C@H](C)C[C@@H]1N(C)C` [Erythromycin Ethylsuccinate], the “z-score of subpopulation abundance” value was 0.76.
`COc1ccccc1OCC(O)CN1CCN(CC(=O)Nc2c(C)cccc2C)CC1` (stereo not given) [Ranolazine 2HCl] was tested, and the “z-score of subpopulation abundance” value was -0.09.
`N[C@@H]1CCCCN(c2c(F)cc3c(=O)c(C(=O)O)cn(C4CC4)c3c2Cl)C1` [Besifloxacin HCl] was tested, and the “z-score of subpopulation abundance” value was 0.44.
`COC(=O)C1=C(C)NC(C)=C(C(=O)OCC(C)C)C1c1ccccc1[N+](=O)[O-]` (stereo not given) [Nisoldipine] was tested, and the “z-score of subpopulation abundance” value was 0.04.
In the case of `CO/N=C(\C(=O)N[C@@H]1C(=O)N2C(C(=O)O)=C(COC(N)=O)CS[C@H]12)c1ccco1` [Cefuroxime sodium], the “z-score of subpopulation abundance” value is reported as -0.93.
With `CCCCN1CCCC[C@H]1C(=O)Nc1c(C)cccc1C` [Levobupivacaine HCl] the “z-score of subpopulation abundance” value was 0.14.
`Cc1cc(CC(C)CC(C)(C)C)n(O)c(=O)c1` (stereo not given) [Piroctone Olamine] was tested, and the “z-score of subpopulation abundance” value was 31.8.
In the case of `C#C[C@]1(O)CC[C@H]2[C@@H]3CCC4=CCCC[C@@H]4[C@H]3CC[C@@]21C` [Lynestrenol], the “z-score of subpopulation abundance” value is reported as 0.4.
For `CC[C@@]1(O)C(=O)OCc2c1cc1n(c2=O)Cc2cc3c(CN(C)C)c(O)ccc3nc2-1` [Topotecan HCl], the “z-score of subpopulation abundance” value was -2.17.
`O=C(c1ccc(F)cc1)C1CCN(CCn2c(=O)[nH]c3ccccc3c2=O)CC1` [Ketanserin] was tested, and the “z-score of subpopulation abundance” value was -0.13.
With `CN[C@H](CC(C)C)C(=O)N[C@H]1C(=O)N[C@@H](CC(N)=O)C(=O)N[C@H]2C(=O)N[C@H]3C(=O)N[C@H](C(=O)N[C@H](C(=O)O)c4cc(O)cc(O)c4-c4cc3ccc4O)[C@H](O)c3ccc(c(Cl)c3)Oc3cc2cc(c3O[C@@H]2O[C@H](CO)[C@@H](O)[C@H](O)[C@H]2O[C@H]2C[C@](C)(N)[C@H](O)[C@H](C)O2)Oc2ccc(cc2Cl)[C@H]1O` [Vancomycin] the “z-score of subpopulation abundance” value was -0.91.
`COc1ccnc(C[S+]([O-])c2nc3cc(OC(F)F)ccc3[nH]2)c1OC` (stereo not given) [Pantoprazole] was tested, and the “z-score of subpopulation abundance” value was 0.3.
With `CSc1nc2cc(Cl)c(Oc3cccc(Cl)c3Cl)cc2[nH]1` [Triclabendazole] the “z-score of subpopulation abundance” value was 2.73.
In the case of `CCC1(C)CC(=O)NC1=O` (stereo not given) [Ethosuximide], the “z-score of subpopulation abundance” value is reported as -0.46.
